Hits are enriched below; roughly 2.4% of the tested compounds scored in any of these assays.
Rango dissoc inh = inhibitors of RanGTP-induced Rango-importin beta complex dissociation | O95149+P62826 | Potency, µM (titrated, usually from 46.1 µM), inactives show top-dose activity change, negative = inhibition | hit rate 0.071% among 340,000 | Biochemical FRET Rango-importin beta, RanGTP-induced dissociation; calls by dose curve; further: % of control where 0% means no effect; nearly all actives have a fitted effect of over 45% in size
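Quantitative HTS using a FRET biosensor: 0.1 uM Rango, 0.25 uM importin beta, 0.6 uM Ran, 2 mM GTP, 0.2 uM RCC1 final, PBS with DTT, Tween-20 and BSA. Post-read taken 45 min after Ran addition.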
Rango-impB inh = Rango-importin beta binding inhibition. Q14974. AID 540263. Potency, µM (doses to about 92.2 µM), without a hit: at the highest dose inhibition of complex formation. hit rate 0.031% among 340,000. Rango CFP/YFP FRET sensor + importin beta, 45 min; calls by dose curve;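 further: 0% = DMSO wells and 100% = buffer wells lacking importin beta; nearly all actives have a fitted effect of over 15% in size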
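Inhibition scored from the CFP 486 nm/YFP 530 nm FRET ratio 45 min after adding 0.125 microM importin beta to 50 nM Rango biosensor preincubated 5 min with compound (room temperature, PBS with DTT, Tween-20, BSA). No-importin wells as positive control.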
ClpP mod = qHTS Assay for Activators of ClpP. purified B. subtilis ClpP, FRET peptide cleavage, 20 min. Potency, µM (top dose mostly 57.5 µM), inactives show top-dose activity change, negative = active. ATP-dependent Clp protease proteolytic subunit (Bacillus subtilis (strain 168)), P80244. hit rate 1.9% among 340,000; active means well fitted falling curve with a large enough effect; inconclusive means small, poorly fitted or top-dose-only effect; inactive means no such curve, though single readings can be large or run the other way; further: the source files actives as falling curves though it sought activators and does not explain the sign; nearly all actives have a fitted effect of over 65% in size
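FRET quenching reversal measured ClpP activation: 10 microg/mL B. subtilis ClpP at pH 8 with the FRET-FV decapeptide, read at 430 nm after 320 nm excitation. The 20-min minus 0-min signal was scaled between DMSO/no-enzyme wells and ADEP (5.8 microM final).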
TDP1 block = inhibitors of human tyrosyl-DNA phosphodiesterase TDP1 | Q9NUW8 | Potency, µM (top dose mostly 130 µM), for the others: top-dose activity change, negative = inhibition, actives largely listed as inhibitors | AID 485290 | recombinant TDP1, AlphaScreen DNA substrate cleavage | hit rate 0.28% among 350,000; further: on the % scale 0 is the no-effect control and ±100 the full control effect; nearly all actives have a fitted effect of over 40% in size
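Steps: enzyme plus compound, 15 min RT; add biotin/phosphotyrosine-FITC oligonucleotide (15 nM final), react 5 min; add donor/acceptor beads (10 ug/ml final), 10 min; read AlphaScreen. Tdp1 at 1 nM final.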
ALOX12 inh = ALOX12 (human) lipoxygenase inhibition | P18054 | purified 12hLO, xylenol orange hydroperoxide absorbance | Potency, µM (top dose mostly 108 µM), without a hit: at the top dose activity change, negative = inhibition, usual class: inhibitors | hit rate 1.1% among 580,000 | AID 1671190; further: on the % scale 0 is the no-effect control and ±100 the full control effect
Target sequence (P18054 whole entry, looked up): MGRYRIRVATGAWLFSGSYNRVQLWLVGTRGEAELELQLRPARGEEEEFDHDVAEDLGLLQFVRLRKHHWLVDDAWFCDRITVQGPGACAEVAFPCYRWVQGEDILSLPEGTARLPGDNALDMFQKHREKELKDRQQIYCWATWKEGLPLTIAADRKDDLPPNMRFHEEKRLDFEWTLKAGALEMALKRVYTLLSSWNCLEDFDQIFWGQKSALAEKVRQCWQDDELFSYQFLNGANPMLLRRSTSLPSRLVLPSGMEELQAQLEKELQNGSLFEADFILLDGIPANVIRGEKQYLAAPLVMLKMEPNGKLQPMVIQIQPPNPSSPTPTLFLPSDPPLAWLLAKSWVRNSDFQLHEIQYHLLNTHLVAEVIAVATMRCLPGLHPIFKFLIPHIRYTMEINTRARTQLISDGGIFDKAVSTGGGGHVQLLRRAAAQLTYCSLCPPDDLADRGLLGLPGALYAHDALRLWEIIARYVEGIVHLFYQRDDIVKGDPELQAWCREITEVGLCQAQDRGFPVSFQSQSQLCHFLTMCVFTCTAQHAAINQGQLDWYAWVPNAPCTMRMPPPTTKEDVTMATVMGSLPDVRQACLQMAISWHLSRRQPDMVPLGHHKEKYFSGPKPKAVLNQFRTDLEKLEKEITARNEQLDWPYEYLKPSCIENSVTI
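Purified human 12hLO (150 nM final) in 25 mM Hepes, 0.01% Triton X-100, pH 7.0 was preincubated 15 min at room temperature with compound. Then 40 uM arachidonic acid was added, 30 min. Hydroperoxide was read by Fe-XO absorbance ratio 573/405 nm.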
PTAP TSG101 blk = blocks PTAP/TSG101 interaction to inhibit HIV-1 budding. Fluorescence polarization, FITC-PTAP peptide / Tsg101 binding. Q99816. 340,000 tested, under 10 active. Potency, µM (titrated, usually from 115 µM), for inactives: at the top dose activity change, negative = inhibition, hits mostly inhibitors. AID 493005; active means well fitted inhibition curve with a large enough effect in the main read-out, with a control signal flat, not every such curve was filed as active; inconclusive means small, poorly fitted or top-dose-only effect, or effect the other way, or a change in a side signal; inactive means no such curve, though single readings can be large or run the other way; further: % of control where 0% means no effect
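Steps: Tsg101 binding domain dispensed (10 uM final), compounds pinned in DMSO, FITC-labeled PTAP-motif peptide added (50 nM final); after 20 min binding at room temperature, polarization measured.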
Starred values were filed as active, the others as inactive; ? = inconclusive; nt = no result given; [ ] = another dose, or the depositor's remark. Unless noted, the call rests on the fitted dose curve; in most records, active means well fitted curve in the direction sought with a large enough effect; inconclusive means small, poorly fitted or top-dose-only effect, or another doubt; inactive means no such curve, though single readings can be large; an effect the other way counts as inactive or inconclusive. Potency means the concentration at half of the fitted maximal effect.

SMILES | Rango dissoc inh | Rango-impB inh | ClpP mod | TDP1 block | ALOX12 inh | PTAP TSG101 blk
Nc1cc(N)cc(Cc2ccccc2)c1 | nt | nt | 0% | nt | ? | nt
CN(C)c1ccc2ncccc2c1 | nt | nt | nt | nt | 5µM* | nt
Cc1ccc(NC2Nc3cc(C)nn3S2)c(C)c1 (configuration not stated) | 0% | 4% | nt | -2% | 40µM* | -1%
Cc1nn(C)c(C)c1S(=O)(=O)N1CCC2(CCC(=O)N(Cc3ccccc3)CC2)CC1 | nt | nt | nt | nt | 9% | nt
Cc1ccc2nc(COc3ccccc3NC(=O)C(C)(C)C)cc(=O)n2c1 | nt | nt | 25µM* | 3% | -9% | nt
Cc1ccc(NC(=O)NC(=O)N(C(C)C)S(C)(=O)=O)nc1 | -14% | 1% | 35µM* | 3% | 3% | -12%
COC(=O)c1c(NC(=O)COC(=O)[C@@H](NS(=O)(=O)c2ccc(C)cc2)C(C)C)sc2c1CCC2 | 7% | -2% | 28µM* | 2% | 0% | -2%
Cc1ccc(S(=O)(=O)N(C)C)cc1NC(=O)c1cc(-c2ccco2)nc2ccccc12 | 1% | 1% | 28µM* | 6% | nt | 2%
O=C(/C=C/c1c(F)cccc1Cl)N1CCc2ccccc2C1 | 5% | 0% | nt | nt | 5.6µM* | 1%
Cc1ccc(C(=O)Nc2sccc2C#N)s1 | nt | nt | nt | nt | 50µM* | nt
CCOC(=O)CNC(=O)c1ccc2[nH]c3ccccc3c2c1 | -5% | -4% | 4% | 8% | -1% | -5%
Cc1ccc(-c2ccccc2NC(=O)CCl)o1 | -13% | 4% | -3% | 11% | ? | -4%
COc1cccc(CCC(=O)N2[C@@H]3CC[C@H]2CC(NC(=O)c2ccncc2)C3)c1 (some centres not stated) | nt | nt | nt | nt | 8% | nt
CC(C)c1nc(NCc2ccccc2)c(C#N)c2c1CCCC2 | -23% | 0% | 8.9µM* | 0% | 0% | 0%
O=C(COc1ccc(Cl)cc1Cl)NCc1ccco1 | 0% | 0% | -1% | 1% | ? | -2%
COc1cccc(N2CCN(C3CC(=O)N(c4ccc(F)c(Cl)c4)C3=O)CC2)c1 (configuration not stated) | -12% | 7% | 0% | 2% | ? | -8%
CCN(C(=O)CSC1CCCC1)C1CCCCC1 | nt | nt | nt | nt | -16% | nt
COc1ccccc1C1/C(=C(/O)c2ccccc2)C(=O)C(=O)N1CCO (configuration not stated) | 10% | 0% | -24% | -3% | ? | -1%
COc1cccc(CNC(=O)c2cc(-c3ccncc3)cn2C)c1OC | nt | nt | nt | nt | 62% | nt
Cc1cccc(C(=O)NNC(=O)c2cc3cc4ccccc4nc3s2)c1 | -13% | -3% | 22µM* | 2% | 13% | -5%
COc1cc(/C=C/C(=O)O)cc(S(=O)(=O)NNC(=O)c2cc(C)oc2C)c1OC | 4% | 2% | nt | 16µM* | 0% | -17%
O=C(O)c1cc2cc(OCc3ccccc3)ccc2[nH]1 | 0% | 1% | 28µM* | 0% | -21% | -4%
Cc1ccc(CNC(=O)c2cc(-c3ccc(C)o3)nc3ccccc23)cc1 | nt | nt | nt | nt | 3.2µM* | nt
CCCCC1(CC(=O)OC)C(=O)N(c2ccccc2)N(c2ccccc2)C1=O | -10% | -1% | 28µM* | -3% | 15% | 1%
CCN(CC)CCCN(Cc1cc2cc(OC)ccc2[nH]c1=O)C(=O)Nc1ccc(F)cc1 | -5% | 0% | 28µM* | 6% | 0% | -2%
SMILES | Rango dissoc inh | Rango-impB inh | ClpP mod | TDP1 block | ALOX12 inh | PTAP TSG101 blk
CCOC(=O)COc1ccccc1C1Nc2ccccc2C(=O)N1c1cccc(Cl)c1 (configuration not stated) | -22% | -3% | 25µM* | 2% | -10% | 6%
COCC1CN(C)CC12CCN(C(=O)c1cccc(C)c1)CC2 (configuration not stated) | nt | nt | nt | nt | 8% | nt
O=C(Cc1ccc(S(=O)(=O)N2CCOCC2)s1)Nc1ccccc1N1CCOCC1 | 2% | -3% | 14µM* | 6% | 6% | 0%
C=CCNC(=O)c1cn2c(n1)CN(C(C)=O)CC2 | nt | nt | nt | nt | 2%[12.5 µM] | nt
COc1ccccc1NS(=O)(=O)c1cccc(C(=O)N/N=C/c2ccccc2OCC(=O)O)c1 | 0% | 2% | nt | 5% | ? | 0%
Cc1ccc(SCC(=O)NC(=O)NCc2ccccc2)c(C)c1 | 19% | -2% | 35µM* | 4% | -14% | -1%
O=C(N/N=C/c1ccccn1)c1cc(-c2ccc3ccccc3c2)n[nH]1 | -6% | ? | 22µM* | nt | -19% | 20%
Clc1cc(CSc2nc3ccccc3o2)cc2c1OCCCO2 | nt | nt | nt | nt | -4% | nt
COc1ccc([C@H]2N[C@]3(CCCN(Cc4cccn4C)C3=O)[C@H]3C(=O)N(C)C(=O)[C@@H]23)cc1 | nt | nt | 1% | nt | 11µM* | nt
COCCOC1CCOC2(CCN(C(=O)CCc3nc4ccccc4[nH]3)CC2)C1 (configuration not stated) | nt | nt | nt | nt | 61% | nt
CC1(C)C(=O)OC(c2c(F)c(F)c(F)c(F)c2F)C2(CCCCC2)C1=O (configuration not stated) | 0% | 0% | 28µM* | -2% | 1% | -2%
Cc1cccc(NC(=O)N[C@@H](C)C(=O)O)c1 | -1% | -1% | 16µM* | -4% | 100% | 1%
CCn1c(CSc2nc3ccccc3s2)n[nH]c1=S | 0% | ? | 1% | 7% | 32µM* | -3%
COc1cccc(C(=O)N2CCC3(CC2)NC(=O)N(c2cccc(F)c2)N3)c1 | nt | nt | nt | nt | 2µM* | nt
Cc1nn2c(c1-c1ccccc1C(C)C)N(C(=O)COc1ccccc1C(N)=O)CCC2 | nt | nt | nt | nt | -16%[176 µM] | nt
Cc1ccc(Cc2c(-c3ccco3)nc3c(C)cc(Br)cn23)cc1 | nt | nt | -8% | nt | 14µM* | nt
Cc1ccc(C2CC(=O)N3CN(Cc4ccco4)CSC3=C2C#N)cc1 (configuration not stated) | -11% | ? | -1% | 4% | 6.3µM* | -7%
Cn1c2ccccc2c2ncn(CCCN3CCOCC3)c(=O)c21 | 19% | -1% | 25µM* | 4% | 0% | -8%
CCn1c(=O)c(-c2ccccc2)c(O)c2ccccc21 | 1% | 1% | -17% | 1% | -3% | -1%
COc1ccc(-c2ocnc2C(=O)Nc2ccccc2N2CCCCC2)cc1 | -11% | 0% | 32µM* | -6% | 0% | -6%
CCOC(=O)C(Cc1ccccc1)NC(=O)CCc1c(C)nc2ncnn2c1C (configuration not stated) | 1% | ? | 1% | 3% | -11% | -3%
CCOC(=O)C1=CNS(=O)(=O)NC1c1ccc2ccccc2c1 (configuration not stated) | 8% | 0% | -3% | 1%[56.1 µM] | 32µM* | -5%
CCOC(=O)c1[nH]c2ccc(OC)cc2c1NC(=O)CN1CCc2ccccc2C1 | 21% | 0% | 16µM* | 9% | 0% | 0%
Cc1cccc(N2CCN(CC(=O)Nc3nccs3)CC2)c1C | -14% | 4% | -1% | 8% | ? | -5%

Screening data deposited in PubChem BioAssay by National Center for Advancing Translational Sciences (NCATS).
